A short description of assay [1]: TOX21_p53_BLA_p2_viability: Viability Assessment in the Tox21 HCT-116 p53 Agonism Beta-lactamase Assay, Phase 2 (AID 2283591).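 Note: compound exposure lasted 16 h at 37 °C; actives lower the ATP signal meaning cytotoxicity.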 Summed up:
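HCT116 p53-bla cells, 4000/well, dosed after 5 h plating (217-fold dilution of DMSO stocks) and incubated 16 h at 37C. Viability taken as cellular ATP by CellTiter-Glo luminescence after 30 min RT; signal loss marks cytotoxicity.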

The target in assay [2] is Cellular tumor antigen p53 (Homo sapiens) (UniProt P04637). Kind of assay: TOX21_p53_BLA_p2_ratio: Tox21 HCT-116 p53 Agonism Beta-lactamase Assay, Ratio, Phase 2 (AID 2283592). The method, boiled down:
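Cleaved-to-uncleaved substrate ratio (460 vs 530 nm) measured in HCT116 cells with an inducible beta-lactamase reporter linked to p53 activity. Compounds incubated 16 h at 37C before 2 h room-temperature CCF4-AM loading.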

Assay [3] in a line: TOX21_p53_BLA_p3_viability: Viability Assessment in the Tox21 HCT-116 p53 Agonism Beta-lactamase Assay, Phase 3 (AID 2283593).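 Note: cells exposed to compound for 16 h before reading.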 The method, boiled down:
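HCT116 cells, 4000/well, dosed 5 h after plating by pin transfer (217-fold dilution from DMSO stock) and incubated 16 h at 37C, 5% CO2. Viability read as ATP luminescence with CellTiter-Glo after 30 min at room temperature.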

The target in assay [4] is Cellular tumor antigen p53 (Homo sapiens) (UniProt P04637). Kind of assay: TOX21_p53_BLA_p3_ratio: Tox21 HCT-116 p53 Agonism Beta-lactamase Assay, Ratio, Phase 3 (AID 2283596). Summed up:
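Cells were seeded at 4000/well, rested 5 h at 37C, then dosed with DMSO compound solutions (217-fold dilution) for 16 h. CCF4-AM substrate was loaded for 2 h at room temperature, and the 460/530 nm emission ratio was fitted for gain of signal versus DMSO.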

For assay [5] the target is unchanged. As to the kind of experiment: TOX21_p53_BLA_p5_ratio: Tox21 HCT-116 p53 Agonism Beta-lactamase Assay, Ratio, Phase 5 (AID 2283599). The method, boiled down: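 HCT-116 p53-bla cells (4000/well) plated 5 h, dosed with compound (217-fold DMSO dilution) for 16 h at 37 C; CCF4-AM substrate 2 h at room temperature. Activity is the 460/530 nm emission ratio (405 nm excitation), fitted in gain-of-signal direction versus DMSO.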

The target is the same in assay [6]. Kind of assay: TOX21_p53_BLA_p4_ratio: Tox21 HCT-116 p53 Agonism Beta-lactamase Assay, Ratio, Phase 4 (AID 2283601). Summed up:
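HCT-116 p53 beta-lactamase reporter cells (4000/well) preincubated 5 h, then compound (217-fold dilution of DMSO stock) for 16 h at 37C. CCF4-AM substrate added 2 h at room temperature; 460/530 nm emission ratio fitted upward versus DMSO.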

Assay [7] has as its target Thyroid hormone receptor alpha (Rattus norvegicus) + Thyroid hormone receptor beta (Rattus norvegicus) (UniProt P18113+P63059). Kind of assay: TOX21_TR_LUC_GH3_Antagonist_Followup: Tox21 GH3 Thyroid Hormone Receptor Antagonism Luciferase Follow-Up Assay (AID 2283942). The method, boiled down: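 Luminescence read-out (ONE-Glo, 30 min at room temperature) in GH3 reporter cells challenged with 1.0 nM T3 final. Compounds ran at 92 uM to 5nM over 15 concentrations for 24 h; DMSO served as negative control and baseline.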

The next assay addresses THRA (gene 7067) (UniProt P10827). As to the kind of experiment: TOX21_TRA_COA_Antagonist_Followup_ratio: Tox21 Thyroid Hormone Receptor alpha Antagonism through Coactivator Recruitment Follow-Up Assay, Ratio (AID 2283953). Summed up: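 We measured antagonism of T3-type coactivator recruitment using a TR-FRET ratio (emission 520 and 495 nm) between a Tb-labelled anti-GST antibody on TRα LBD (2.5 nM) and SRC-2 peptide (200 nM). Activity was scaled between DMSO and T3 wells.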

Another assay has as its target THRB (gene 7068) (UniProt P10828). As to the kind of experiment: TOX21_TRB_BLA_Antagonist_Followup_ratio: Tox21 Thyroid Hormone Receptor beta Antagonism Beta-lactamase (BLA) Follow-Up Assay, Ratio (AID 2283958). The method, boiled down: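 Read-out: blue/green (460:530 nm) ratio of cleaved to uncleaved CCF4-AM after 2 h at room temperature, fitted against DMSO baseline. HEK293T UAS-bla cells carrying GAL4-human TRβ LBD were exposed 18 h, 37C/5% CO2.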

Assay [8] is described as follows: TOX21_TRB_BLA_Antagonist_Followup_viability: Viability Assessment in the Tox21 Thyroid Hormone Receptor beta Antagonism Beta-lactamase (BLA) Follow-Up Assay (AID 2283961). Summed up:
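Cytotoxicity is measured in parallel with the antagonist-mode TRβ beta-lactamase screen, using ATP-coupled luciferase luminescence. Engineered HEK293T cells are treated for 18 h with 11-point compound series in triplicate.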

For assay [9], the target named is Retinoic acid receptor RXR-alpha (Homo sapiens) (UniProt P19793). As to the kind of experiment: TOX21_TR_RXR_BLA_Antagonist_Followup_ratio: Tox21 Thyroid Hormone Receptor beta Retinoid X Receptor alpha (RXRa) Antagonism Beta-lactamase (BLA) Follow-Up Assay, Ratio (AID 2283972). Summed up: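 Antagonist mode used GAL4 UAS-driven beta-lactamase in HEK293T cells expressing RXRa, treated for 16 h with compound concentration series. Activity was taken from the blue/green (460:530 nm) ratio of cleaved to uncleaved substrate.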
Retinoic acid receptor RXR-alpha (Homo sapiens), sequence (P19793 whole entry, looked up, the tested form may be a part): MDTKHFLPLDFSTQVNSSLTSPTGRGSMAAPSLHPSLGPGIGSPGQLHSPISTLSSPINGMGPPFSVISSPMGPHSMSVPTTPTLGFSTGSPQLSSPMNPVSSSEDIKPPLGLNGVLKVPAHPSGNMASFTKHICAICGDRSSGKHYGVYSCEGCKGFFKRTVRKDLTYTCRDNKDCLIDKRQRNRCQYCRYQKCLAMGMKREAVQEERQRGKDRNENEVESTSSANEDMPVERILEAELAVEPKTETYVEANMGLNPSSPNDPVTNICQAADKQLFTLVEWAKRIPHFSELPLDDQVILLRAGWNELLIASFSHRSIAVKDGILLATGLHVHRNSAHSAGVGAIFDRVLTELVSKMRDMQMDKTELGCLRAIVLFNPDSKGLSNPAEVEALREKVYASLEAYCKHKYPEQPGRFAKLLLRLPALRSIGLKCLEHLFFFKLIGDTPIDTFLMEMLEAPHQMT

Assay [10] in a line: CCTE_Harrill_HTTr_Viability_MCF7: CCTE's 6-hour Cell Viability Assessment for the High-Throughput Transcriptomics (HTTr) Platform, in MCF-7 cells cultured in DMEM + 10% fetal bovine serum, Harrill Lab (AID 2284010; active = hit-call score of the fitted dose curve at least 0.9, where 1 is the maximum; inactive = score below 0.9). Summed up: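 PI exclusion, high-content imaging; 8-pt dilution series, 6 h exposure; bidirectional fit vs DMSO (neg. ctrl/baseline); gain of signal = loss of membrane integrity.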

Assay [11] in a line: CCTE_Harrill_HTTr_Apoptosis_MCF7: CCTE's 6-hour Apoptosis Assessment for the High-Throughput Transcriptomics (HTTr) Platform, in MCF-7 cells cultured in DMEM + 10% fetal bovine serum, Harrill Lab (AID 2284011; active = hit-call score of the fitted dose curve at least 0.9, where 1 is the maximum; inactive = score below 0.9). The method, boiled down: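 Cells are dosed with test chemicals at eight concentrations and imaged 6 hours later for caspase-3/7 activity using a green fluorogenic detection reagent. Activity is fitted in both directions against DMSO controls.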

Assay [12] in a line: TOX21_p53_BLA_p5_viability: Viability Assessment in the Tox21 HCT-116 p53 Agonism Beta-lactamase Assay, Phase 5 (AID 2283600). The method, boiled down:
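Viability is taken from cellular ATP content, measured by luciferase luminescence in the same wells after the beta-lactamase ratio read. Cells are seeded at 4000 per well and exposed to DMSO-dissolved compounds, diluted 217-fold, for 16 h.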

Structures are written as SMILES. Inconclusive results are not listed. The source made the active and inactive calls. Rule for the calls, unless noted: active = hit-call score of the fitted dose curve at least 0.9, where 1 is the maximum; inconclusive = response in the unintended direction; inactive = score below 0.9.

Cellular tumor antigen p53 (Homo sapiens), sequence (P04637 whole entry, looked up): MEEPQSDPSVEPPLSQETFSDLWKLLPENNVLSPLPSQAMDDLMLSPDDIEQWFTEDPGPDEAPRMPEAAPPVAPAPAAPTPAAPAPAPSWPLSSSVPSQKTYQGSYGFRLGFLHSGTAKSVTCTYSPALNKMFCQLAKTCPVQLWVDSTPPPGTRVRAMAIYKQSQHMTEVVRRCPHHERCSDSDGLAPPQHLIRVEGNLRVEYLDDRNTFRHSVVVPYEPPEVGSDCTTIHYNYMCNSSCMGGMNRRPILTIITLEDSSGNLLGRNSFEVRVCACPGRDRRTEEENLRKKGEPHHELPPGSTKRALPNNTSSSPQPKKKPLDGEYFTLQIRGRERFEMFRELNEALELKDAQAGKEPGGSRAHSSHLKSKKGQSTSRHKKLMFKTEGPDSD
THRA (gene 7067), sequence (P10827 whole entry, looked up, the tested form may be a part): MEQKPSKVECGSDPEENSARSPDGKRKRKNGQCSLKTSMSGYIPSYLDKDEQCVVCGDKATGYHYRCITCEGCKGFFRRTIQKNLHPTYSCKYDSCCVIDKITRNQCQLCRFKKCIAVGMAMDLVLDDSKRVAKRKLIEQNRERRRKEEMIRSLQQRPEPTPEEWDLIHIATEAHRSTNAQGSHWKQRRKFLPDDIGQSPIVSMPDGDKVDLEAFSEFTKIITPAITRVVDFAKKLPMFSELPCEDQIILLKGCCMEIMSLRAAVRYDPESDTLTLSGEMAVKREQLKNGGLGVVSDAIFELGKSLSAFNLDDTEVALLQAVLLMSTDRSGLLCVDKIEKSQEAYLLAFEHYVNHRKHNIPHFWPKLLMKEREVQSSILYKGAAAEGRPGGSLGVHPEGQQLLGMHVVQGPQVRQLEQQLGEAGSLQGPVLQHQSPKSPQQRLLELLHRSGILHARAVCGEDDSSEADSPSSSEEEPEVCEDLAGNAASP
THRB (gene 7068), sequence (P10828 whole entry, looked up, the tested form may be a part): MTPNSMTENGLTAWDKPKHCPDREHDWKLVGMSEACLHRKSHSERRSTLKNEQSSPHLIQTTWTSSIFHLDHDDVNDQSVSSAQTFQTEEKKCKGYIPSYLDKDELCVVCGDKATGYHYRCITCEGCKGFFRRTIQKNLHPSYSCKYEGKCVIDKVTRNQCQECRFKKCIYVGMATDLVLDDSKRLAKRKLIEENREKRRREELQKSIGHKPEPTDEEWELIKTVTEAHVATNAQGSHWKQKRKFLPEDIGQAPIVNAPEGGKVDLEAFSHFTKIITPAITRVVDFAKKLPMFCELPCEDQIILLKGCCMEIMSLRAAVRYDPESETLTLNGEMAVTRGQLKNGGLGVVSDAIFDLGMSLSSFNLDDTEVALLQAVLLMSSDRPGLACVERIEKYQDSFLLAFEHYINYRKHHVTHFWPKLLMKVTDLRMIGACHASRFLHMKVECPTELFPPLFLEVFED

`O=C(N[C@@H]1N=C(c2ccccc2F)c2cccc3c2N(CC3)C1=O)c1cc2ccccc2[nH]1`: the compound was classed as inactive in assay [1], in assay [2], in [3], in assay [4], in assay [5] and in assay [7]. Further, the outcome (in the assay with THRA (gene 7067); in the assay with THRB (gene 7068); in assay [8]; in assay [9]) was inactive. Besides, the AC50 in [6] was 26.6 µM (active).
With `NC(=O)CI`, the compound was called inactive in assay [1], in assay [2], in [3], in assay [4], in assay [5] and in [6].
As to `O=C(O)c1ccc2[nH]cc(CCCCN3CC=C(c4ccccc4)CC3)c2c1`, the call in assay [1], in [2], in assay [3], in [4], in [5] and in assay [6] was inactive.
`Cc1cccc2sc3nncn3c12`: the compound was classed as inactive in [1], in assay [2], in [3], in assay [4], in [5] and in assay [6]. The outcome in [10] and in assay [11] was inactive.
On to `CN1C(=O)NC(=O)C(C)(C2=CCCCC2)C1=O` (stereo not drawn), for which the result in [1], in [2], in [3], in assay [4], in [5] and in [12] was inactive. In assay [6], the outcome was inactive.

For orientation: AC50 means the concentration at which the activity in the assay is half-maximal.
